This is a sample that favours compounds with a hit; in the whole collection about 2.4% have one here.
HSP90 inh: blocks HSP90-mediated luciferase refolding in reticulocyte lysate; Rabbit reticulocyte lysate, luciferase refolding luminescence, 3 h; inhibition, % at 5.6 µM; 290,000 compounds, 0.91% hits;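 active = inhibition above the screen-wide mean plus 3 SD, computed separately per campaign, cut at about 16% in these data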;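 note: inhibitors lower the luminescence because luciferase stays unfolded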
PPC-1+TRAIL kill: compounds killing PPC-1 cancer cells with TRAIL present (potentiator screen, no TRAIL-free arm). PPC-1 cells + TRAIL, ATPLite viability luminescence. AID 1443. cell killing (% activity), % at 4 µM or 5 µM. 220,000 compounds, 0.41% hits;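 active = cell killing above 50% in the first pass at 4 µM, then a duplicate retest at 5 µM averaging 50% or more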
STAT3 inh: STAT3 signaling inhibition | U3A cells, IL-6 STAT3-luciferase reporter, luminescence; host cell line lacks STAT1 | inhibition, % at 5.5 µM | 190,000 compounds, 0.89% hits | AID 862;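 active = inhibition above the mean inhibition across all screened compounds plus 3 SD, cut at about 44% in these data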
HSF1 inh: HSF1 inhibition; NIH3T3-HGL HSE-luciferase, MG132-induced, luminescence 8 h; active compounds read low; activity change, negative = inhibition, % at 7.5 µM (by protocol); 300,000 compounds, 0.77% hits;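 active = more than half of replicate wells show activity change below -50%, luminescence cut by over half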;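 note: luciferase reports HSF-1 transcriptional activity via heat shock element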
STAT1 blocker: STAT1 signaling inhibition | NIH 3T3 STAT1-luciferase reporter, IFN-gamma, luminescence | inhibition, % at 5.5 µM | 200,000 compounds, 0.35% hits;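 active = inhibition above a set limit, the mean inhibition across all tested compounds plus 3 SD, cut at about 34% in these data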
C8 TRAIL sens: caspase-8 TRAIL sensitization; NB7+C8 cells + TRAIL, ATPlite viability luminescence; inhibition (viability loss, TRAIL sensitization), % at 10 µM; 360,000 compounds, 1% hits; AID 624354;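 active = compounds causing at least 50% loss of cell viability in the single-dose screen, relative to plate controls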
Numbers stand for hits; - = inactive; . = no result given.

SMILES | HSP90 inh | PPC-1+TRAIL kill | STAT3 inh | HSF1 inh | STAT1 blocker | C8 TRAIL sens
CC(C)NC(=O)c1ccc(CN2CCC(Cc3ccccc3)CC2)cc1 | - | . | . | - | . | -
O=C(Nc1nc(-c2ccc(F)c(F)c2)cs1)c1ccc(OCC2CCCO2)cc1 (centres undefined) | - | - | - | - | - | -
COc1ccc2cc(C(=O)NCc3ccco3)c(=Nc3ccc(C(=O)O)cc3)oc2c1 | - | - | - | -63 | - | -
COc1ccc(C(=O)N2CCC(C)(C(=O)O)C2)cc1OC (centres undefined) | . | . | . | . | . | -
CCOc1ccc(-c2ccc(SCC(=O)NC3CCCCC3)nn2)cc1 | - | . | . | - | . | -
O=C(NCC1CCCO1)c1onc(CSc2ccc(Cl)cc2)c1C(=O)O (centres undefined) | - | - | - | -61 | - | -
Cc1cc(C(=O)Nc2sc3c(c2C#N)CCC3)no1 | - | - | - | - | - | 51
Cc1ccc(NC(=O)c2ccc(Nc3c([N+](=O)[O-])cc([N+](=O)[O-])cc3[N+](=O)[O-])cc2)cc1 | - | - | - | -71 | - | -
O=C1CC(=Nc2ccc([N+](=O)[O-])cc2)NN1c1c(Cl)cc(Cl)cc1Cl | . | . | . | . | . | -
Cc1ccccc1SCc1noc(C(=O)NCC2CCCO2)c1C(=O)O (centres undefined) | - | - | - | - | - | -
Cc1ccccc1/C=N/Nc1nc2ccccc2[nH]1 | - | - | - | - | - | -
NC(=S)c1csc(CCNC(=O)c2ccccc2)n1 | . | . | . | . | . | -
CCc1ccccc1CC1CN(Cc2ccccc2)Cc2ccccc2N1c1ccc(OC)cc1 (centres undefined) | . | . | . | . | . | -
CCCCCCCC(=O)Nc1ccc(C(=O)N/N=C/c2cccc([N+](=O)[O-])c2)cc1 | - | - | - | - | - | 56.6
COC(=O)c1ccc(NC(=O)C2C3C=CC(C3)C2C(=O)O)cc1 (centres undefined) | - | . | . | -51.8 | . | -
N#CCCN(Cc1ccccc1)C(C(=O)NC1CCCCC1)C1CC1 (centres undefined) | . | . | . | . | . | -
Cc1ccc(C2C(C#N)=C(N)Oc3n[nH]c(-c4cccs4)c32)cc1 (centres undefined) | - | - | - | - | - | -
Cc1n[nH]c(C)c1S(=O)(=O)Nc1ccc2c(c1)OCCO2 | - | - | - | -62 | - | -
CCN1CCN(Cc2ccc(NC(=O)c3ccc(C)c(NC(=O)c4c[nH]c5cc(C(F)(F)F)ccc5c4=O)c3)cc2C(F)(F)F)CC1 | . | - | . | - | . | 94.8
Cc1ccc(C(=O)Nc2cccc(C(F)(F)F)c2)cc1NC(=O)c1c[nH]c2cc(C(F)(F)F)ccc2c1=O | . | . | . | . | . | -
CCOC(=O)C1C(=O)OC(C)(C)C1C(C)C(=O)c1ccc(C)cc1 (centres undefined) | - | - | - | -52 | - | -
CCCNC(=O)C1(C)CCN(Cc2csc3ccccc23)C1 (centres undefined) | . | . | . | . | . | -
CCN(CC)C(=O)c1ccc2c(=O)n(Cc3cccc(Br)c3)c(=S)[nH]c2c1 | - | . | . | - | . | .
Cc1cc(Cl)n2c(nc3cc(F)c(F)cc32)c1C#N | - | - | - | - | - | 74
CC1CCC(C(C)C)C(OC(=O)Cn2c(-c3ccc(Br)cc3)[n+](C)c3ccccc32)C1 (centres undefined) | - | - | - | - | - | -
SMILES | HSP90 inh | PPC-1+TRAIL kill | STAT3 inh | HSF1 inh | STAT1 blocker | C8 TRAIL sens
O=C(NC(=S)N1CCc2ccccc21)c1ccccc1 | - | - | - | - | - | 50.7
Nc1ccccc1C(=O)NN=Cc1cccc([N+](=O)[O-])c1 | . | . | . | . | . | 58.5
CC1=C(C(=O)N(C(C)C)C(C)C)CC(CC(=O)NCc2cccs2)C(=O)N1CCCN1CCCC1=O (centres undefined) | . | . | . | . | . | -
CCN(CC)CCOc1c(Br)ccc2c1sc1nc3n(c(=O)c12)CCC3 | - | - | - | - | - | -
C=CCSc1nc2ccccc2n1C(=O)/C=C/c1cc(OC)c(OC)c(OC)c1 | - | - | - | -64 | - | -
O=c1c2ccccc2sc2ccc(C#CC3(O)CCCCC3)cc12 | . | . | . | -92 | . | 93
O=C(N/N=C/c1ccc2c(c1)OCO2)c1ccc2c(c1)OCCO2 | - | - | - | -54.7 | - | -
O=C(c1ccc(OC2CCN(Cc3ccccn3)CC2)cc1)N1CCC[C@H]1CO | 16 | . | . | - | . | -
CC(=O)Nc1nc2cc3c(cc2s1)OCCO3 | 17 | . | . | - | . | -
COC(=O)Cc1ccc(NC(=O)c2ccc(C(C)(C)C)cc2)cc1 | - | - | 85 | - | 44 | 74
S=c1[nH]nc(-c2cccc(Br)c2)o1 | - | - | - | - | - | -

Source: PubChem BioAssay
